Data: PubChem BioAssay (NCATS)
Where “and” joins values, the source holds several entries; their conditions need not be identical. Equal values may be shown once. Records with an inconclusive call do not appear. Calls of active or inactive are those of the source. Unless noted, the call rests on the fitted dose curve.

How the values were obtained:
[1] = qHTS for Inhibitors of the Functional Ribonucleoprotein Complex (vRNP) of Lassa (LASV) Arenavirus: Viability assay - alamar blue signal for LASV Primary Screen (AID 1347083; calls by dose curve; tested in HEK293 reporter line; further: nearly all actives have a fitted effect of over 80% in size; further: potency means the concentration at half of the fitted maximal effect)
[2] = qHTS for Inhibitors of the Functional Ribonucleoprotein Complex (vRNP) of Lymphocytic Choriomeningitis Arenaviruses (LCMV): Viability assay - alamar blue signal for LCMV Primary Screen (AID 1347085; calls by dose curve; tested in HEK293 reporter line; further: nearly all actives have a fitted effect of over 80% in size; further: potency means the concentration at half of the fitted maximal effect)
[3] = Confirmatory qHTS for VERO E6 Cytotoxicity Assay: Counterscreen for SARS-CoV-2 CPE Assay (AID 1508605); further: on the % scale 0 is the no-effect control and ±100 the full control effect; nearly all actives have a fitted effect of over 60% in size
[4] = Cytotoxicity counterscreen for inhibitors of SARS-CoV-2 cell entry (AID 1645845); further: nearly all actives have a fitted effect of over 50% in size; further: potency means the concentration at half of the fitted maximal effect
In short: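 HEK293-ACE2 cells (Expi293F stably expressing human ACE2) seeded overnight, then compound for 1 h plus 48 h at 37C. Viability as ATP content by luminescence; normalized to wells with cells and media-only wells.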

[5] = Primary qHTS to identify inhibitors of SARS-CoV-2 cell entry (AID 1645846); conditions: activity change, negative = inhibition: at 57.1 µM (top of the series) unless noted; further: nearly all actives have a fitted effect of over 45% in size; further: potency means the concentration at half of the fitted maximal effect
In short: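 HEK293-ACE2 (Expi293F, stable hACE2), 1500 cells/well, o/n 37C; cpd 23 nL pin, 1 h; MLV-PP w/ SARS-CoV-2-S (Wuhan-Hu-1, Δ19 C-term); 48 h 37C; Bright-Glo luminescence; normalized vs S-PP and bald PP.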

[6] = Validation screen for inhibitors of Lassa infection (AID 463096); further: on the % scale 0 is the no-effect control and ±100 the full control effect
[7] = Quantitative high throughput screen for delayed death inhibitors of the malarial parasite plastid, 48 hour incubation (AID 488752; active means well fitted curve in the direction sought with a large enough effect; an effect the other way counts as inactive or inconclusive; further: on the % scale 0 is the no-effect control and ±100 the full control effect; nearly all actives have a fitted effect of over 65% in size)
In short: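 Erythrocytes infected with P. falciparum carrying an integrated firefly luciferase reporter (2% hematocrit, 0.1% parasitemia final) were exposed to compounds in RPMI 1640/0.5% Albumax for 48 h at 37 C, 5% CO2. Growth inhibition was scored as reduced luminescence.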

[8] = Inducers of the Endoplasmic Reticulum Stress Response (ERSR) in human glioma: Validation (AID 504836; active means well fitted curve in the direction sought with a large enough effect; an effect the other way counts as inactive or inconclusive; further: 0% is about no effect)
In short: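 Stably transfected U87-MG glioma cells carrying a GRP78-based luciferase sensor; 16 h compound incubation. Luminescence end-point read 10 min after Bright-Glo addition at room temperature.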

[9] = molecular target: Bile acid receptor (Homo sapiens) (UniProt Q96RI1); test: qHTS assay for small molecule agonists of farnesoid X receptor signaling (AID 588527); conditions: HEK293T FXR-UAS-bla, beta-lactamase ratio, 16 h; activation: stronger effect = higher value;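 further: 0% = vehicle basal and 100% = reference agonist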
In short: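 FXR-UAS-bla HEK293T, 10% dialyzed FBS; cpds up to 92 uM titration, 16 h 37 C; CCF4 dye 2 h RT; fluorescence. Normalized to chenodeoxycholic acid 100 uM (100%) and DMSO (0%); Hill fit gives EC50, efficacy.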

[10] = molecular target: Peroxisome proliferator-activated receptor delta (Homo sapiens) (UniProt Q03181); test: qHTS assay for small molecule agonists of peroxisome proliferator-activated receptor delta signaling (AID 588534);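 further: 0% = DMSO basal wells and 100% = positive control agonist at 10 µM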
In short: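 Cell-based beta-lactamase reporter assay run in agonist mode: cells seeded and incubated 5 hrs at 37 C, compounds added and incubated 18 hrs at 37 C. CCF4 dye fluorescence read after 2 hrs at RT; EC50 and efficacy from Hill fits.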

[11] = Primary qHTS for Huh7 cytotoxicity: counterscreen for inhibitors of MERS-S pseudotyped particle cell entry (AID 1479147); conditions: outcome: dose series up to 57.1 µM unless noted
[12] = Primary qHTS for inhibitors of MERS-S pseudo-typed particle cell entry (AID 1479149); further: nearly all actives have a fitted effect of over 60% in size; on activity change, negative = inhibition: on the % scale 0 is the no-effect control and ±100 the full control effect
[13] = Primary qHTS for Vero E6 cytotoxicity: counterscreen for inhibitors of SARS-S pseudo-typed particle cell entry (AID 1479150); conditions: outcome: dose series up to 57.1 µM unless noted
[14] = Primary qHTS for inhibitors of SARS-S pseudo-typed particle cell entry (AID 1479145); further: nearly all actives have a fitted effect of over 45% in size
[15] = molecular target: Alpha-galactosidase (Coffea arabica) (UniProt Q42656); test: Counterscreen for Glucocerebrosidase Inhibitors: qHTS Assay for Coffee Bean alpha-Galactosidase at pH 4.5 (AID 957; active means well fitted curve in the direction sought with a large enough effect; an effect the other way counts as inactive or inconclusive;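 further: plate controls were enzyme alone for no effect and no enzyme for full effect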)
In short: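 Green coffee bean enzyme (2 nM final) was incubated with compounds (0.7 nM to 77 uM) and 4-methylumbelliferyl alpha-D-galactopyranoside (80 uM final) in 50 mM citric acid, 0.005% Tween-20, pH 4.5, 20 min at room temperature; AC50 from Hill fits.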

[16] = molecular target: Alpha-galactosidase (Coffea arabica) (UniProt Q42656); test: Counterscreen for Glucocerebrosidase Inhibitors: qHTS Assay for Coffee Bean alpha-Galactosidase at pH 5.9 (AID 998; active means well fitted curve in the direction sought with a large enough effect; an effect the other way counts as inactive or inconclusive;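 further: plate controls were uninhibited enzyme for no effect and no-enzyme basal signal for full effect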)
In short: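 Green coffee bean enzyme (2 nM) with 4-methylumbelliferyl alpha-D-galactopyranoside (80 uM) in 50 mM citric acid, 0.005% Tween-20, pH 5.9, 20 min at room temperature; compounds 0.7 nM–77 uM. Stopped at pH 10, fluorescence Ex365/Em440; Hill-fit AC50.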

Chain of Peroxisome proliferator-activated receptor delta (Homo sapiens) (Q03181 whole entry, looked up): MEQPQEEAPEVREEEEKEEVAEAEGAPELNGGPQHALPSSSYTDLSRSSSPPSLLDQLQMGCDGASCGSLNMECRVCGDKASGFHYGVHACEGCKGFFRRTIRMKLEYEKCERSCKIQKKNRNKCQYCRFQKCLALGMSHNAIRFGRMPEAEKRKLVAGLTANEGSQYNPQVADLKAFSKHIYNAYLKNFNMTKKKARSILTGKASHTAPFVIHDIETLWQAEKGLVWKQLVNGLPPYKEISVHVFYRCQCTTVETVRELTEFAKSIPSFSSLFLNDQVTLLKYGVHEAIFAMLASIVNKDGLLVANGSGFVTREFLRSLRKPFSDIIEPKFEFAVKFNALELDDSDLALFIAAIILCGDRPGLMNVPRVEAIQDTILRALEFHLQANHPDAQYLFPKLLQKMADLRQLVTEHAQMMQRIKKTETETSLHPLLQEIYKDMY
Chain of Bile acid receptor (Homo sapiens) (Q96RI1 whole entry, looked up): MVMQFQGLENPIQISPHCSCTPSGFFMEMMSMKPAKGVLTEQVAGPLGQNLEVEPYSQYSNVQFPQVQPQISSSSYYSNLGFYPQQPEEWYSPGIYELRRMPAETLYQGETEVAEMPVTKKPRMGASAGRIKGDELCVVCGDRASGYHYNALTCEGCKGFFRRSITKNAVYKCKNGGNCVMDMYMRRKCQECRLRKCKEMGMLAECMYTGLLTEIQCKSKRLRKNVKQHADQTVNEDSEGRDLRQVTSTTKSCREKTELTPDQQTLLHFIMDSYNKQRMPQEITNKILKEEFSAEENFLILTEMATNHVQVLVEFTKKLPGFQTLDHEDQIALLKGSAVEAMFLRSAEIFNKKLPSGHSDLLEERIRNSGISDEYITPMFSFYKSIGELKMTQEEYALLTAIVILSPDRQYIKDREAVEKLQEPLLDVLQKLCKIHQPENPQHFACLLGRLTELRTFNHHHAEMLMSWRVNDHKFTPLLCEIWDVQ
Chain of Alpha-galactosidase (Coffea arabica) (Q42656 whole entry, looked up): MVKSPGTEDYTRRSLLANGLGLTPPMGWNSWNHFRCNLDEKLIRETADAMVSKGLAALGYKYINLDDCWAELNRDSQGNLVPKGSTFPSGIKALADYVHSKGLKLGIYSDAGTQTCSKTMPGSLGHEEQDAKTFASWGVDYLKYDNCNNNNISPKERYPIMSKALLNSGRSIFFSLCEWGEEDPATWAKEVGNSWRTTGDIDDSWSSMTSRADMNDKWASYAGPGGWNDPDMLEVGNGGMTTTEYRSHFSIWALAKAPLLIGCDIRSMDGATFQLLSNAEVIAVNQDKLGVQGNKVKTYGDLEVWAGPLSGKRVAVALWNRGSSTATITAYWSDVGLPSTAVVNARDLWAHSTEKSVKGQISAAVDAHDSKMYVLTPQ

O=C(N[C@@H](c1ccccc1)[C@@H]1CCCCN1)c1cccc(C(F)(F)F)c1Cl
active: Potency [1] 0.0243 µM | Potency [2] 0.0086 µM
inactive: Potency [3] | Potency [4]

CN(C)CCN1C(=O)c2cccc3cc(N)cc(c23)C1=O
active: Potency [1] 7.69 µM | Potency [2] 6.85 µM | Potency [5] 7.08 µM

CC(C)NCC(O)COc1cccc2ccccc12 (stereo not drawn)
inactive: Potency [6] | Potency [7] | outcome [8] | activation [9] 0.153% and 4.79% | Potency [10] | Potency [1] | Potency [2]

CCN(CC)Cc1ccc2cc(COC(=O)Nc3ccc(C(=O)NO)cc3)ccc2c1
active: Potency [1] 15.3 µM | Potency [2] 6.85 µM | Potency [4] 10 µM

CN(C)Cc1c(C(=O)NCCOc2ccc(C(=O)NO)cc2)oc2ccccc12
inactive: Potency [5]
active: Potency [1] 2.43 µM | Potency [2] 1.37 µM

CC[n+]1c(/C=C/C=C2/N(C)c3ccccc3C2(C)C)sc2ccccc21
active: Potency [1] 1.58 µM | Potency [2] 0.708 µM
inactive: outcome [8]

CN1CCN2c3ccccc3Cc3ccccc3C2C1 (stereo not drawn)
inactive: Potency [6] | outcome [8] | Potency [1] | Potency [2] | outcome [11] | Potency [12] | outcome [13] | Potency [4]

CC(C)NC[C@@H](O)COc1cccc2ccccc12
inactive: Potency [6] | Potency [1] | Potency [2] | outcome [11] | outcome [13] | Potency [4]
-4.9%: activity change, negative = inhibition [5]

Cc1cc(C(C)Nc2ccccc2)c2nc(N3CCOCC3)cc(=O)n2c1 (stereo not drawn)
inactive: Potency [4]
active: Potency [1] 1.93 µM | Potency [2] 0.544 µM

Cc1c(C(N)=O)cc([N+](=O)[O-])cc1[N+](=O)[O-]
inactive: Potency [1] | Potency [2] | Potency [14] | outcome [11] | Potency [12] | outcome [13] | Potency [4] | Potency [5]

O=c1ccc2ccc(O)c(O)c2o1
inactive: outcome [15] | outcome [16] | Potency [1] | Potency [2]
